Our source for the binding signal values is paper PMC11574364.

Among the targets are CELF2(1-2) (Homo sapiens, UniProt O95319); CELF4(1-2) (Homo sapiens, UniProt Q9BZC1); CELF1(1-2) (Homo sapiens, UniProt Q92879); CELF4(3) (Homo sapiens, UniProt Q9BZC1); CELF2(3) (Homo sapiens, UniProt O95319); CELF1(3) (Homo sapiens, UniProt Q92879); hnRNP-A2/B1 (Homo sapiens, UniProt P22626); ELAVL2 (Homo sapiens, UniProt Q12926); hnRNP-C1/C2 (Homo sapiens, UniProt P07910); CELF6(3) (Homo sapiens, UniProt Q96J87); PABP3 (Homo sapiens, UniProt Q9H361); ZCRB1 (Homo sapiens, UniProt Q8TBF4).

Holding throughout (assay): protein domain microarray probed with biotinylated miRNA; Domain array: 20 mM Tris-HCl pH 7.4, 200 mM KCl, 0.2 mM EDTA, 0.05% NP40, 2 ug/ul heparin, overnight 4 C. ORF array: PBS pH 7.0 with RNase inhibitor, 100 ng RNA; high values mean tight binding
Holding throughout (conditions): ssRNA

The next assay has as its target T1, Acinus(1) (Homo sapiens, UniProt Q9UKV3).
T1 sequence: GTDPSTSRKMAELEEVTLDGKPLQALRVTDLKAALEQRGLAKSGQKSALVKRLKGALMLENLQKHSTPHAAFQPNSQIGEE

The target of the next assay is T2, BOLL (Homo sapiens, UniProt Q8N9W6).
T2 sequence: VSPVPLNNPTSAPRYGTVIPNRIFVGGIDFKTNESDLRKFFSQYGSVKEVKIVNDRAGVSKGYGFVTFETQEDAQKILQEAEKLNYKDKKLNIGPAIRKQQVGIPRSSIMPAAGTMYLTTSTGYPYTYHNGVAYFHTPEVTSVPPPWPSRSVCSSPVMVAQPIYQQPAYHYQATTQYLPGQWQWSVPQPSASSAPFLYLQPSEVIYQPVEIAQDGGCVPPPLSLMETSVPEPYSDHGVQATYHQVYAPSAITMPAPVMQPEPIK

For another assay, the target named is T3, A2BP1 (Homo sapiens, UniProt Q9NWB1).
T3 sequence: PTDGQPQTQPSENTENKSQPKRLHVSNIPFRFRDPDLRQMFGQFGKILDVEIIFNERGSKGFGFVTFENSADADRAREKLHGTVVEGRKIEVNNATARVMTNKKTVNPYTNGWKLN

A further assay has as its target T4, G3BP-2 (Homo sapiens, UniProt Q9UN86).
T4 sequence: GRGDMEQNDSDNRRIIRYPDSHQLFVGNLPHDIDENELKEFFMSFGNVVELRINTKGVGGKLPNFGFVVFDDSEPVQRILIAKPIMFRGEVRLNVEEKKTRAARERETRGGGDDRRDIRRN

The next assay concerns the target T5, DAZAP1 (Homo sapiens, UniProt Q96EP5).
T5 sequence: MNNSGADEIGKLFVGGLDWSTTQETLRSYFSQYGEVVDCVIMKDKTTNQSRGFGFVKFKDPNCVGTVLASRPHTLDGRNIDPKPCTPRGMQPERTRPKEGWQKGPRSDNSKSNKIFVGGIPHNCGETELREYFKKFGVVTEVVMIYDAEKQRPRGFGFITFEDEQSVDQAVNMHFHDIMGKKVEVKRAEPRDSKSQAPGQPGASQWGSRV

For a further assay, the target named is T6, CPEB2 (Homo sapiens, UniProt Q7Z5Q1).
T6 sequence: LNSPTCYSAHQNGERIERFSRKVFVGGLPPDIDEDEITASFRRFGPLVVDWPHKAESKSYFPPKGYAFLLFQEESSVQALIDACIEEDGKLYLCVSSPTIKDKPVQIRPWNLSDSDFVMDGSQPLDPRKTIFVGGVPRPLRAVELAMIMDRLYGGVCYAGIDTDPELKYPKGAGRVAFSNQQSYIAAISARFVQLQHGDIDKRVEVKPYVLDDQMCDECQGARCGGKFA

Another assay concerns the target T7, Matrin-3 (Homo sapiens, UniProt P43243).
T7 sequence: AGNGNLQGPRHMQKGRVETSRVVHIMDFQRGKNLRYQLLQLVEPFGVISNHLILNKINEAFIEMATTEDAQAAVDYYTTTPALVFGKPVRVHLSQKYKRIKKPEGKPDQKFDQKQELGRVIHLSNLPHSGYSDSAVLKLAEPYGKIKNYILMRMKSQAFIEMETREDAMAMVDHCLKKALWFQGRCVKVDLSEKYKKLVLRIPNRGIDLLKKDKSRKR

Another assay has as its target T8, HNRPLL (Homo sapiens, UniProt Q8WVV9).
T8 sequence: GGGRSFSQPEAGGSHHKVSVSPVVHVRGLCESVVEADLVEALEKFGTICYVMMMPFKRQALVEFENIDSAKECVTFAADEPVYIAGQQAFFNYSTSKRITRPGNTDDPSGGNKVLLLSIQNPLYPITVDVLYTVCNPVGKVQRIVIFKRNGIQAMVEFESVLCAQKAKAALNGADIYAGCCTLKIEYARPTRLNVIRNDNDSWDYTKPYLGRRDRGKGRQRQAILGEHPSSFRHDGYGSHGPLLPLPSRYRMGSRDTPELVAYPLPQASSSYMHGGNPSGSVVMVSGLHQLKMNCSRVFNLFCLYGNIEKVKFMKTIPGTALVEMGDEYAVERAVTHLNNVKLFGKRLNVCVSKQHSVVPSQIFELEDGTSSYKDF

Chain of hnRNP-A2/B1 (P22626 1-210): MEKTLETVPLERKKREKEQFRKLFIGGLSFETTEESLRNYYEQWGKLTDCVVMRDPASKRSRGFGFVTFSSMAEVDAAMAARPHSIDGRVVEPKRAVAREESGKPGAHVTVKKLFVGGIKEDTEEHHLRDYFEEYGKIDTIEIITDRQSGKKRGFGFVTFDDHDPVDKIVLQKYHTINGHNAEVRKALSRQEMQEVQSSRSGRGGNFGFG
Chain of CELF1(1-2) (Q92879 1-210): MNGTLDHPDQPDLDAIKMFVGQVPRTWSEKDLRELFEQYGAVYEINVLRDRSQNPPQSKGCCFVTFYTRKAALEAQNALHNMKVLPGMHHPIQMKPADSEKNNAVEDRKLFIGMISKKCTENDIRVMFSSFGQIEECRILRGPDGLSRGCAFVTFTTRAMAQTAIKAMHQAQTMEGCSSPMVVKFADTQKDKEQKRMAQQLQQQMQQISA
Chain of ELAVL2 (Q12926 20-359): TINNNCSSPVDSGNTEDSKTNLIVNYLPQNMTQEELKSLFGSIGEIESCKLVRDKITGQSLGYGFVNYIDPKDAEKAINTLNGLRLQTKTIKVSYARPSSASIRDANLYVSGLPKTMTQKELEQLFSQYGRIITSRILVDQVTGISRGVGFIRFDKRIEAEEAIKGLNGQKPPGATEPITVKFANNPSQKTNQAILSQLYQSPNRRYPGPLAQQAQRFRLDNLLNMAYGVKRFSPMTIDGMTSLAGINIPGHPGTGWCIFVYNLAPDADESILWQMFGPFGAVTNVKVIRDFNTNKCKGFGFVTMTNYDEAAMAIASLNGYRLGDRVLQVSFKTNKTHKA
Chain of PABP3 (Q9H361 1-390): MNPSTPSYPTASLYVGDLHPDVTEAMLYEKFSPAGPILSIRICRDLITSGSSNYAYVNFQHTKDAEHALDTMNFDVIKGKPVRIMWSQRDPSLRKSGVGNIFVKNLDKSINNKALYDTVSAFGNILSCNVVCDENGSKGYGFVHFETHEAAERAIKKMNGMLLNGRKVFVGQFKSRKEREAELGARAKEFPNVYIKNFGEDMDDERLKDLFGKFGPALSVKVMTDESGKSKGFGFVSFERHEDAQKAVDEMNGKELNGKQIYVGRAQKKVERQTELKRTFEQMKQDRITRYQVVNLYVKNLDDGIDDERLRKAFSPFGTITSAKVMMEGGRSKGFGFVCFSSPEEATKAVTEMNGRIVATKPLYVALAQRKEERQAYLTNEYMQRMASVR
Chain of CELF2(1-2) (O95319 19-241): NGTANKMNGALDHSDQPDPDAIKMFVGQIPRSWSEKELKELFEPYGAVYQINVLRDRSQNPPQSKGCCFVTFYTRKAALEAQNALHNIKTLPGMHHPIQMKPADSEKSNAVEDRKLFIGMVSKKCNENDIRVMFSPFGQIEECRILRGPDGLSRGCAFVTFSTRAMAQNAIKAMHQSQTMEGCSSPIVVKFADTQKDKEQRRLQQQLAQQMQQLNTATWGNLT
Chain of CELF4(1-2) (Q9BZC1 31-250): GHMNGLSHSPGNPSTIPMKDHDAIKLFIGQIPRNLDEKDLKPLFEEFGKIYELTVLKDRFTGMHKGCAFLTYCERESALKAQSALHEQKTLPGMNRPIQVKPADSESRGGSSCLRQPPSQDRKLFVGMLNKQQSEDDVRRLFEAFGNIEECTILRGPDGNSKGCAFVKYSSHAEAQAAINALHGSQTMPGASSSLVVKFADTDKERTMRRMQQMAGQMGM
Chain of ZCRB1 (Q8TBF4 1-110): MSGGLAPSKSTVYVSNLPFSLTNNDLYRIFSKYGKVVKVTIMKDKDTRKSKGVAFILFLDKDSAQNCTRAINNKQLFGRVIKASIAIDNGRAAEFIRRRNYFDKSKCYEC
Chain of hnRNP-C1/C2 (P07910 1-110): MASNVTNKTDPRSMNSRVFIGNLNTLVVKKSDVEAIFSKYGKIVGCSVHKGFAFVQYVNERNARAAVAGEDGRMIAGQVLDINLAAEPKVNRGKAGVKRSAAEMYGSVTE
Chain of CELF1(3) (Q92879 370-486): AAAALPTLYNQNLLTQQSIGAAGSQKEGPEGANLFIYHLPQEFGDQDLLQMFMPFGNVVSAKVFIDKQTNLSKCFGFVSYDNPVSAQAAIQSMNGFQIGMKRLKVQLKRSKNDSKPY
Chain of CELF6(3) (Q96J87 372-481): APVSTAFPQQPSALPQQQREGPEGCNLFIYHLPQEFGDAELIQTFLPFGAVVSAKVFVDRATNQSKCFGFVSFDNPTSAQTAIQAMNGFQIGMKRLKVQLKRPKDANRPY
Chain of CELF2(3) (O95319 396-508): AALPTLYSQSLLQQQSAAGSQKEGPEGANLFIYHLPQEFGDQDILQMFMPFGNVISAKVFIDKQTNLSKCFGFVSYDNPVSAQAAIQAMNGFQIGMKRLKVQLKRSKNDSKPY
Chain of CELF4(3) (Q9BZC1 380-486): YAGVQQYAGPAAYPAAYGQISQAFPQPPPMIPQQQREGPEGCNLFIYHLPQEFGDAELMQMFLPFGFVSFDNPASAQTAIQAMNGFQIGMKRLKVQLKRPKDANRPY

With UGAGGUAGUAGGUUGUGUGGUU, the binding signal with CELF2(1-2) worked out at 156 ± 18.9 fluorescence intensity; with Acinus(1) it was 330 ± 24.8 fluorescence intensity; with CELF4(1-2) it was 241 ± 6.35 fluorescence intensity; with BOLL, 986 ± 65.6 fluorescence intensity; with CELF1(1-2) it was 32.2 ± 23.1 fluorescence intensity; with CELF4(3) it was 33.3 ± 4.99 fluorescence intensity. Besides, the binding signal was 2850 ± 134 fluorescence intensity with CELF2(3); 2820 ± 118 fluorescence intensity with CELF1(3); 3130 ± 57 fluorescence intensity in the assay with A2BP1; 967 ± 16.3 fluorescence intensity with G3BP-2; 2240 ± 7.74 fluorescence intensity with hnRNP-A2/B1; 2560 ± 130 fluorescence intensity with DAZAP1. In addition, the binding signal in the assay with ELAVL2 turned out to be 1370 ± 72.6 fluorescence intensity; with CPEB2, 108 ± 11.6 fluorescence intensity; in the assay with hnRNP-C1/C2 it was 742.6 ± 1.1 fluorescence intensity; with CELF6(3), 653 ± 52 fluorescence intensity; with Matrin-3, 496.54 ± 0.269 fluorescence intensity; with PABP3 it was 334 ± 26 fluorescence intensity. Also, the binding signal in the assay with ZCRB1 is 1440 ± 63.3 fluorescence intensity; in the assay with HNRPLL, 120 ± 20.3 fluorescence intensity.

As for UGAGGUAGUAGGUUGUAUGGUU, the binding signal in the assay with CELF2(1-2) worked out at 79.94 ± 0.219 fluorescence intensity; in the assay with Acinus(1), 162 ± 13.3 fluorescence intensity; with CELF4(1-2) it was 96 ± 8.15 fluorescence intensity; in the assay with BOLL, 423 ± 34.1 fluorescence intensity; in the assay with CELF1(1-2), 24.5 ± 18.4 fluorescence intensity; with CELF4(3) it was 24.3 ± 1.9 fluorescence intensity. Further, the binding signal was determined as 2750 ± 76 fluorescence intensity with CELF2(3); 2750 ± 97.5 fluorescence intensity in the assay with CELF1(3); 2938 ± 25.1 fluorescence intensity with A2BP1; 697 ± 11.7 fluorescence intensity with G3BP-2; 2642 ± 18.6 fluorescence intensity with hnRNP-A2/B1; 2980 ± 146 fluorescence intensity with DAZAP1. Moreover, the binding signal turned out to be 1210 ± 62.5 fluorescence intensity with ELAVL2; 66.6 ± 14.3 fluorescence intensity with CPEB2; 636.15 ± 0.594 fluorescence intensity in the assay with hnRNP-C1/C2; 628 ± 29.6 fluorescence intensity in the assay with CELF6(3); 251.8 ± 1.32 fluorescence intensity with Matrin-3; 211 ± 6.4 fluorescence intensity with PABP3. For the same sequence, the binding signal worked out at 1150 ± 9.06 fluorescence intensity in the assay with ZCRB1 and 97.4 ± 6.78 fluorescence intensity in the assay with HNRPLL.

With UAGCUUAUCAGACUGAUGUUGA, the binding signal with CELF2(1-2) was found to be 21.3 ± 6.6 fluorescence intensity; with CELF4(1-2), 20.5 ± 0.276 fluorescence intensity; in the assay with BOLL, 567 ± 57.8 fluorescence intensity; in the assay with CELF1(1-2), 45.6 ± 13.3 fluorescence intensity; with CELF2(3), 1040 ± 177 fluorescence intensity; with CELF1(3) it was 1160 ± 14.2 fluorescence intensity. Moreover, the binding signal in the assay with A2BP1 was 2210 ± 93.6 fluorescence intensity; with G3BP-2, 330 ± 22.3 fluorescence intensity; in the assay with hnRNP-A2/B1 it was 255 ± 27.4 fluorescence intensity; with DAZAP1, 717 ± 152 fluorescence intensity; with ELAVL2, 653 ± 28.8 fluorescence intensity; with CPEB2 it was 118 ± 118 fluorescence intensity. The binding signal with hnRNP-C1/C2 was 162 ± 10.4 fluorescence intensity; with CELF6(3) it was 42.1 ± 8.05 fluorescence intensity; with Matrin-3, 38.7 ± 15.4 fluorescence intensity; with ZCRB1 it was 189 ± 14.5 fluorescence intensity.

AGAGGUAGUAGGUUGCAUAGUU: the binding signal stood at 63.2 ± 10.6 fluorescence intensity in the assay with CELF2(1-2); 144 ± 9.49 fluorescence intensity with Acinus(1); 73.4 ± 2.28 fluorescence intensity with CELF4(1-2); 995 ± 54.2 fluorescence intensity with BOLL; 20.1 ± 13.8 fluorescence intensity in the assay with CELF1(1-2); 28.9 ± 2.98 fluorescence intensity with CELF4(3). For the same sequence, the binding signal was found to be 2420 ± 70.3 fluorescence intensity with CELF2(3); 2720 ± 64 fluorescence intensity with CELF1(3); 4220 ± 134 fluorescence intensity with A2BP1; 942 ± 20.8 fluorescence intensity in the assay with G3BP-2; 3610 ± 47.7 fluorescence intensity with hnRNP-A2/B1; 3900 ± 300 fluorescence intensity with DAZAP1. Besides, the binding signal was found to be 1660 ± 45 fluorescence intensity with ELAVL2; 65.7 ± 16.8 fluorescence intensity with CPEB2; 406 ± 24 fluorescence intensity with hnRNP-C1/C2; 608 ± 73.6 fluorescence intensity with CELF6(3); 201 ± 2.89 fluorescence intensity in the assay with Matrin-3; 119 ± 10.5 fluorescence intensity with PABP3. Besides, the binding signal with ZCRB1 came to 1460 ± 22.6 fluorescence intensity; in the assay with HNRPLL, 123 ± 7.11 fluorescence intensity.

Turning to UGAGGUAGUAGGUUGUAUAGUU, the binding signal turned out to be 29.8 ± 2.19 fluorescence intensity with CELF2(1-2); 37 ± 6.58 fluorescence intensity with Acinus(1); 30.5 ± 1.88 fluorescence intensity in the assay with CELF4(1-2); 175 ± 17.3 fluorescence intensity with BOLL; 2178 ± 19.2 fluorescence intensity with CELF2(3); 2270 ± 106 fluorescence intensity in the assay with CELF1(3). Further, the binding signal with A2BP1 was 1110 ± 13.1 fluorescence intensity; with G3BP-2, 117 ± 15.5 fluorescence intensity; with hnRNP-A2/B1, 1499 ± 4.81 fluorescence intensity; with DAZAP1 it was 1600 ± 139 fluorescence intensity; with ELAVL2 it was 608.35 ± 0.587 fluorescence intensity; with CPEB2 it was 42.8 ± 2.43 fluorescence intensity. Also, the binding signal with hnRNP-C1/C2 is 244.2 ± 0.382 fluorescence intensity; with CELF6(3) it was 282 ± 110 fluorescence intensity; in the assay with Matrin-3, 69.3 ± 9.98 fluorescence intensity; in the assay with PABP3 it was 31.2 ± 7.62 fluorescence intensity; in the assay with ZCRB1, 602 ± 7.03 fluorescence intensity.

Take CAGUGCAAUGAUGAAAGGGCAU: the binding signal in the assay with CELF2(1-2) turned out to be 48.3 ± 1.66 fluorescence intensity; in the assay with Acinus(1), 130 ± 7.88 fluorescence intensity; in the assay with CELF4(1-2) it was 68.5 ± 5.81 fluorescence intensity; with BOLL it was 433.1 ± 0.594 fluorescence intensity; with CELF1(1-2), 29.4 ± 2.27 fluorescence intensity; with CELF4(3), 22.5 ± 0.509 fluorescence intensity. Moreover, the binding signal in the assay with CELF2(3) turned out to be 1010 ± 110 fluorescence intensity; in the assay with CELF1(3) it was 1043.4 ± 0.00707 fluorescence intensity; in the assay with A2BP1 it was 3922 ± 30.6 fluorescence intensity; in the assay with G3BP-2, 1910 ± 49.7 fluorescence intensity; with hnRNP-A2/B1 it was 2236 ± 9.55 fluorescence intensity; with DAZAP1, 1540 ± 260 fluorescence intensity. The binding signal with ELAVL2 was determined as 965 ± 66.1 fluorescence intensity; in the assay with CPEB2 it was 35.7 ± 11 fluorescence intensity; with hnRNP-C1/C2, 146 ± 4.99 fluorescence intensity; with CELF6(3) it was 151 ± 17.8 fluorescence intensity; in the assay with Matrin-3, 116 ± 6.43 fluorescence intensity; with PABP3 it was 60.5 ± 8.1 fluorescence intensity. Also, the binding signal with ZCRB1 was 824 ± 79.4 fluorescence intensity; in the assay with HNRPLL, 68.7 ± 5.11 fluorescence intensity.
